In PubChem BioAssay (NCATS):
Values joined by “and” are separate entries in the source; they are usually repeats but may differ in a detail not shown here. Equal values may be shown once. Records with an inconclusive call do not appear. Active and inactive are the calls of the source. Unless noted, calls follow the shape of the dose curve; as a rule, active = well fitted curve in the direction sought with a large enough effect; inconclusive = small, poorly fitted or top-dose-only effect, or another doubt; inactive = no such curve, though single readings can be large; an effect the other way counts as inactive or inconclusive.

Legend:
[1] = biological target: Cytochrome P450 1A2 (Homo sapiens) (UniProt P05177); experiment: p450-cyp1a2 (AID 410; calls by dose curve; also: potency is read from the fitted curve at half-maximal effect)
Procedure, shortened: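 Luminescent readout of luciferin formed from Luciferin-ME by human CYP1A2; data normalized against complete inhibition by 57 uM furafylline. Enzyme 20nM, substrate 100uM at Km, 100mM KPO4 buffer, 60 min reaction at room temperature.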

[2] = biological target: Glucocorticoid receptor (Homo sapiens) (UniProt P04150); experiment: GR-GFP Redistribution (AID 450;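 active = compounds whose dose series gives a full or clear partial fitted curve of increased nuclear translocation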; also: potency is read from the fitted curve at half-maximal effect); conditions: U2OS GR-GFP nuclear translocation, laser cytometry, 2 h
[3] = biological target: Mitogen-activated protein kinase 10 (Mus musculus) (UniProt Q61831); experiment: JNK3 AlphaScreen Assay (AID 530; active = well fitted curve in either direction with a large enough effect, not every such curve was filed as active;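 also: kinase came from lysate of stimulated human HepG2 cells; signal reports phosphorylation of biotinylated GST-cJun 1-79 at Ser73 with 10 µM ATP; series mostly up to about 57 µM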)
Procedure, shortened: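 Compound titrations were preincubated 15 minutes at room temperature with substrate, antibody and pre-activated JNK3-containing HepG2 lysate. Reactions were started with 10 uM ATP and stopped with EDTA-containing bead buffer for AlphaScreen detection.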

[4] = biological target: 3',5'-cyclic-AMP phosphodiesterase 4B (Homo sapiens) (UniProt Q07343); experiment: qHTS Assay for Inhibitors of PDE-IV (AID 607; active = well fitted activation curve with a large enough effect in the main read-out, with a control signal flat, not every such curve was filed as active)
Procedure, shortened: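 The readout is membrane depolarisation from a cAMP-sensing CNG channel, detected with a potential dye at ex 535/em 590. Cells were HEK293-derived (endogenous PDE-IV) at 1000 cells/well, titrated up to 22.9 uM final.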

[5] = biological target: Guanine nucleotide-binding protein G(i) subunit alpha-1 (Homo sapiens) (UniProt P63096); experiment: qHTS Assay for Inhibitors of RGS12 GoLoco Motif Activity (Green Fluorophore) (AID 879);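 also: negative values mean loss of peptide binding seen as reduced polarization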
Procedure, shortened: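 Fluorescence polarization assay: 50 nM Gαi1 with 10 nM FITC-labeled RGS12 GoLoco peptide in 10 mM Tris pH 7.5, 150 mM NaCl, 0.1 mM GDP, 0.05% NP40, 10 min at room temperature with compound.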

[6] = biological target: Cytochrome P450 2C9 (Homo sapiens) (UniProt P11712); experiment: qHTS Assay for Inhibitors and Substrates of Cytochrome P450 2C9 (AID 883); also: potency is read from the fitted curve at half-maximal effect; nearly all actives have a fitted effect of over 60% in size
Procedure, shortened: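 Inhibition of CYP2C9 is scored as loss of luminescence, with 57uM sulphaphenazole defining 100% inhibition. Substrate Luciferin-H is used at 100uM, equal to its KM; enzyme at 10nM in 25mM KPO4, 60 min at 37C with NADPH regeneration.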

[7] = biological target: Cytochrome P450 3A4 (Homo sapiens) (UniProt P08684); experiment: qHTS Assay for Inhibitors and Substrates of Cytochrome P450 3A4 (AID 884); also: potency is read from the fitted curve at half-maximal effect; nearly all actives have a fitted effect of over 50% in size
Procedure, shortened: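 20 nM human CYP3A4 with 25 uM Luciferin-PPXE (at KM) in 200 mM KPO4, preincubated 10 min with compound; NADPH regeneration started a 60 min RT reaction. Luciferin detected by luminescence, normalized to 57 uM ketoconazole as full inhibition.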

[8] = biological target: Cytochrome P450 3A4 (Homo sapiens) (UniProt P08684); experiment: qHTS Assay for Activators of Cytochrome P450 3A4 (AID 885); also: nearly all actives have a fitted effect of over 65% in size
Procedure, shortened: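 Steps: enzyme/substrate mix dispensed; compound added, 10 min RT; NADPH regeneration solution added, 60 min RT; luciferin detection buffer stops reaction; 20 min later luminescence measured.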

[9] = biological target: Muscarinic acetylcholine receptor M1 (Rattus norvegicus) (UniProt P08482); experiment: qHTS Assay for Antagonists of Acetylcholine Muscarinic M1 Receptor: Kinetic Measurement of Intracellular Calcium Response (AID 943);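 also: Fluo-4 calcium signal as peak divided by basal fluorescence over 4 min; series mostly up to about 35 µM; nearly all actives have a fitted effect of over 75% in size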
Procedure, shortened: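 Rat M1-CHO cells, 2000/well, overnight → Fluo-4 no-wash dye with probenecid, 1 h 37C → compound 10 min, room temp → basal read 6 s → carbachol EC80 (100 nM) → 4 min kinetic read; peak/basal.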

[10] = biological target: Pyruvate kinase (Leishmania mexicana) (UniProt Q27686); experiment: qHTS Validation Assay for Inhibitors of Leishmania Mexicana Pyruvate Kinase (AID 945)
Procedure, shortened: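 LmPYK E451W 0.2 nM; 0.5 mM PEP, 0.1 mM ADP, 7 mM MgCl2, 50 mM KCl, imidazole pH 7.2, 0.01% Tween 20, 0.05% BSA; 1 h RT; PKLight luminescence; DMSO-normalized.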

[11] = biological target: Alpha-galactosidase A (Homo sapiens) (UniProt P06280); experiment: Counterscreen for Glucocerebrosidase Inhibitors: qHTS Assay for Human alpha-Galactosidase at pH 4.5 (AID 992)
Procedure, shortened: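 Concentration-response curves (0.7 nM to 77 uM final) were modeled with the Hill equation to give AC50. Reactions: 2 nM enzyme, 80 uM fluorogenic alpha-galactoside, pH 4.5 citric acid buffer, 20 min, room temperature.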

[12] = biological target: alpha-glucosidase (Oryza sativa, rice) (UniProt Q653V4); experiment: Counterscreen for Glucocerebrosidase Inhibitors: qHTS Assay for Rice alpha-Glucosidase at pH 5.0 (AID 997)
Procedure, shortened: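 Rice alpha-glucosidase (4 nM final) with 400 uM 4-methylumbelliferyl-alpha-D-glucopyranoside in citrate buffer pH 5.0, 20 min at room temperature, stopped at pH 10; fluorescence 365/440 nm, compounds 0.7 nM–77 uM, AC50 from Hill fits.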

[13] = Validation of Assay for Modulators of Lamin A Splicing (AID 1459; active = well fitted curve in the direction sought with a large enough effect in the signal ratio; the % refers to the signal ratio;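 also: cells exposed to compound for two days before reading; ratio rise marks activators and ratio drop marks inhibitors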)
Procedure, shortened: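 Splicing correction read as GFP (500-530 nm) over DsRed2 (575-640 nm) object intensity after 48 h compound exposure of reporter HeLa S3 clones (600 cells/well, 2% FBS medium); ancitabine and cycloheximide titrations, 0.5% DMSO as vehicle.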

[14] = biological target: DNA repair nuclease/redox regulator APEX1 (Homo sapiens) (UniProt P27695); experiment: qHTS Validation Assay for Inhibitors of the Human Apurinic/apyrimidinic Endonuclease 1 (APE1) (AID 1705;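 also: TAMRA fluorescence gain over two minutes as APE1 cuts a quenched THF abasic duplex; series mostly up to about 57 µM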)
Procedure, shortened: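 Activity read as rising fluorescence (598 nm emission, 525 nm excitation) from incision of a TAMRA/BHQ-2 duplex carrying a THF abasic site (50 nM). Compound and enzyme sat 15 min at RT before substrate start; signal change between first and third 60-s reads.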

[15] = Counterscreen for APE1 Inhibitors: Fluorescent Dye Displacement Validation Assay (AID 1707)
Procedure, shortened: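 Assay buffer: Tris-HCl pH7.5 with 50mM NaCl, 2 mM MgCl2, 0.01% Tween-20. Dye 250 nM, duplex 50 nM final. Readout: decrease in ThO endpoint fluorescence, 480 nm excitation, 540 nm emission.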

[16] = biological target: Endonuclease 4 (Escherichia coli (strain K12)) (UniProt P0A6C1); experiment: Counterscreen for APE1 Inhibitors: qHTS Validation Assay for Inhibitors of Endonuclease IV (AID 1708)
Procedure, shortened: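 qHTS concentration-response format; LOPAC1280 tested under APE1-screen conditions. 2 nM enzyme, 15 min compound preincubation at RT, then 50 nM TAMRA/BHQ-2 abasic substrate; kinetic fluorescence read, three reads at 60 s intervals.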

[17] = qHTS for differential inhibitors of proliferation of Plasmodium falciparum line 7G8 (AID 1815);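 also: potency is read from the fitted curve at half-maximal effect; parasite growth measured after three days of incubation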
[18] = qHTS for differential inhibitors of proliferation of Plasmodium falciparum line GB4 (AID 1816); conditions: Potency: Plasmodium falciparum GB4 proliferation inhibition;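 also: potency is read from the fitted curve at half-maximal effect; parasite growth measured after 72 h incubation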
[19] = qHTS for differential inhibitors of proliferation of Plasmodium falciparum line 3D7 (AID 1876); also: potency is read from the fitted curve at half-maximal effect
[20] = qHTS for differential inhibitors of proliferation of Plasmodium falciparum line D10 (AID 1877);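 also: potency is read from the fitted curve at half-maximal effect; parasites grown with compound for 72 h before DNA staining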
[21] = qHTS for differential inhibitors of proliferation of Plasmodium falciparum line Dd2 (AID 1882); conditions: Potency: Plasmodium falciparum Dd2 proliferation inhibition; also: potency is read from the fitted curve at half-maximal effect; nearly all actives have a fitted effect of over 65% in size
Procedure, shortened: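 Dd2-infected erythrocytes (0.3% parasitemia, 2.5% hematocrit final) incubated with compound 72 h at 37 C, 5% CO2; lysed with saponin/Triton buffer containing SYBR Green I, incubated overnight in the dark, then read by fluorescence (485/535 nm). Normalized to 0.29 uM artemisinin and DMSO.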

[22] = qHTS for differential inhibitors of proliferation of Plasmodium falciparum line W2 (AID 1883); conditions: Potency: Plasmodium falciparum W2 proliferation inhibition;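 also: potency is read from the fitted curve at half-maximal effect; parasites grown with compound for 72 h before lysis and staining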
[23] = qHTS for differential inhibitors of proliferation of Plasmodium falciparum line HB3 (AID 1886); conditions: Potency: Plasmodium falciparum HB3 proliferation inhibition;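 also: potency is read from the fitted curve at half-maximal effect; parasites grown with compound for 72 h before SYBR Green readout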
[24] = biological target: Ferritin light chain (Equus caballus) (UniProt P02791); experiment: qHTS Validation Assay for Identification of Novel General Anesthetics (AID 2323); also: series mostly up to about 77 µM
Procedure, shortened: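 Competitive displacement of the profluorescent anesthetic 1-AMA (50% saturated, PBS) from 10 uM apoferritin, 10 min, room temperature. Activity is normalized 380/535 nm fluorescence; concentration-response fitted with a four-parameter Hill equation.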

[25] = biological target: ATP-dependent DNA helicase Q1 (Homo sapiens) (UniProt P46063); experiment: qHTS Validation Assay for Inhibitors of RecQ-Like Dna Helicase 1 (RECQ1) (AID 2353)
Procedure, shortened: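 50 nM RECQ1T1 preincubated 15 min with compound in Tris pH 8.0 buffer with MgCl2, DTT, Tween-20 and 2.5 ug/ml poly(dI-dC); started with 200 nM TAMRA/BHQ-2 forked duplex and 2 mM ATP. Unwinding read as fluorescence (525/598 nm), two reads 2 h apart.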

[26] = Quantitative high throughput screen for delayed death inhibitors of the malarial parasite plastid, 96 hour incubation (AID 488745); also: potency is read from the fitted curve at half-maximal effect; nearly all actives have a fitted effect of over 70% in size
Procedure, shortened: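 Infected erythrocytes were added to compound in Albumax-supplemented RPMI 1640 at 0.1% parasitemia and 2% hematocrit (final), incubated 96 h at 37 C under 5% CO2, then luciferase reagent was added and luminescence measured.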

[27] = Quantitative high throughput screen for delayed death inhibitors of the malarial parasite plastid, 48 hour incubation (AID 488752); also: potency is read from the fitted curve at half-maximal effect; nearly all actives have a fitted effect of over 65% in size
Procedure, shortened: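 Readout is firefly luciferase luminescence from a reporter integrated into the parasite genome, with lower signal taken as inhibited growth. Infected red cells (0.1% parasitemia, 2% hematocrit final) are cultured with compound for one 48 h cycle at 37 C.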

[28] = biological target: M-phase phosphoprotein 8 (Homo sapiens) (UniProt Q99549); experiment: qHTS Validation Assay for Inhibitors for MPP8 Chromodomain Interactions with Methylated Histone Tails (AID 488949);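 also: AlphaScreen signal from MPP8 chromodomain bound to biotinylated H3K9me3 peptide; top concentration of the series differs between compounds; nearly all actives have a fitted effect of over 55% in size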
Procedure, shortened: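 AlphaScreen proximity signal from streptavidin donor and Ni-chelate acceptor beads (10 ug/mL each) reported binding of MPP8 to trimethyl-K9 H3(1-18) peptide, both at 50 nM. The complex formed 30 min before a 30 min compound exposure at room temperature, in PBS pH 7.4.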

[29] = biological target: Transient receptor potential cation channel subfamily V member 1 (Homo sapiens) (UniProt Q8NER1); experiment: HTS Assay for Compounds that Act as Enhancers of the Vanilloid Receptor 1 (AID 488979)
Procedure, shortened: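 Calcium influx kinetics via Fluo-8 (480/520 nm) in TRPV1-expressing cells, 2000/well cultured overnight at 35.5C. Compound-alone read 3 min (agonist phase), followed by EC20 capsaicin challenge for 2 min (enhancer phase).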

[30] = biological target: Thyrotropin receptor (Homo sapiens) (UniProt P16473); experiment: qHTS Assay for Antagonists of the Thyroid Stimulating Hormone Receptor (AID 488980); also: series mostly up to about 58 µM
Procedure, shortened: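 Inhibition of cAMP raised by EC80 TSH (4 nM final) was read by HTRF, with lysate cAMP competing against cAMP-d2 for cryptate antibody after 30 min at room temperature. The cells were transfected HEK293 held in phosphodiesterase inhibitor RO 20-1724 at 70 uM.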

Measured: Potency

Chain of 3',5'-cyclic-AMP phosphodiesterase 4B (Homo sapiens) (Q07343 whole entry, looked up): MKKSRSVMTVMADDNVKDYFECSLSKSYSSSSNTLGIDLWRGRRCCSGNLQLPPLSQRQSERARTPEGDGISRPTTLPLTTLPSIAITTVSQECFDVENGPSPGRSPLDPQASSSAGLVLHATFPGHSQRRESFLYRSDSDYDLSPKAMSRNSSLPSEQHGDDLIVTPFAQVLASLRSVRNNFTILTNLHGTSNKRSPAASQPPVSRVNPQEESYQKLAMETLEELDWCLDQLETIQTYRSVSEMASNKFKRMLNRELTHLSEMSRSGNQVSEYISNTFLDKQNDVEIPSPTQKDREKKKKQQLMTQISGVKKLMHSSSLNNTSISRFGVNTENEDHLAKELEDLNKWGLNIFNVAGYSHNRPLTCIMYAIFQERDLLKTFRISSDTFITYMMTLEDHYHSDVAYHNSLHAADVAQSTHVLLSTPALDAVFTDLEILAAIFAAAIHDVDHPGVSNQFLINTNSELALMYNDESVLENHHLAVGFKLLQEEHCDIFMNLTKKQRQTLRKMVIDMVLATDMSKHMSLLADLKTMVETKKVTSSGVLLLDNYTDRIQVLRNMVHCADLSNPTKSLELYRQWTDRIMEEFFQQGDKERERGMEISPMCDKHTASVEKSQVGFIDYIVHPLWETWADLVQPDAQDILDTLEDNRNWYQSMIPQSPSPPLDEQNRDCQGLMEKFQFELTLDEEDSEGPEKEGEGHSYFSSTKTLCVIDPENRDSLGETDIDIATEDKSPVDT
Chain of Cytochrome P450 3A4 (Homo sapiens) (P08684 whole entry, looked up): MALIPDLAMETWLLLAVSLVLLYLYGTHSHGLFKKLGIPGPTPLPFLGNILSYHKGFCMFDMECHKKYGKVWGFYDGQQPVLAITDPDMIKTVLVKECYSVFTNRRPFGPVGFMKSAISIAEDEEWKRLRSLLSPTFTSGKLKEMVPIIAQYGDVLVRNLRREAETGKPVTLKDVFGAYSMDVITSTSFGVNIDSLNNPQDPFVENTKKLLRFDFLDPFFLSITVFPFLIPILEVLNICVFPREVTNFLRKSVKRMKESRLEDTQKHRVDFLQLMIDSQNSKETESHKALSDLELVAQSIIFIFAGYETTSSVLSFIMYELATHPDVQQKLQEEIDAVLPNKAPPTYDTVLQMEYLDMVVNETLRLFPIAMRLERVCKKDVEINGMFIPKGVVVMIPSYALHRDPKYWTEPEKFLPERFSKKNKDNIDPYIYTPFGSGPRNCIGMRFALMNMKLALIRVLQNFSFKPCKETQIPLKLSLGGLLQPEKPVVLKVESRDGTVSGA
Chain of Cytochrome P450 2C9 (Homo sapiens) (P11712 whole entry, looked up): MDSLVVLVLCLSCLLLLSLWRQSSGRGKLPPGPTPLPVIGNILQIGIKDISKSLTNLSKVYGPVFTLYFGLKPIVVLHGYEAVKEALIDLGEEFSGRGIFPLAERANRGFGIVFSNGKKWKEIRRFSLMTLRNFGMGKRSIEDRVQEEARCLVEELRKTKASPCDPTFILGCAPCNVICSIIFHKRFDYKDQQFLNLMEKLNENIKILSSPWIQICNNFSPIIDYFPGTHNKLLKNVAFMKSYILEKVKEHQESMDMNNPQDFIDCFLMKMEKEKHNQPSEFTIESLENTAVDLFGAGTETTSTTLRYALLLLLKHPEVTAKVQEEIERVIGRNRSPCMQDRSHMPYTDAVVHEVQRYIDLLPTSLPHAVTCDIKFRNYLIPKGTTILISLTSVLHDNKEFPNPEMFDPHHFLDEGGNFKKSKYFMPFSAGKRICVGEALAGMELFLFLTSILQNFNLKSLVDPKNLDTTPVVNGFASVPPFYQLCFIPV
Chain of Glucocorticoid receptor (Homo sapiens) (P04150 whole entry, looked up): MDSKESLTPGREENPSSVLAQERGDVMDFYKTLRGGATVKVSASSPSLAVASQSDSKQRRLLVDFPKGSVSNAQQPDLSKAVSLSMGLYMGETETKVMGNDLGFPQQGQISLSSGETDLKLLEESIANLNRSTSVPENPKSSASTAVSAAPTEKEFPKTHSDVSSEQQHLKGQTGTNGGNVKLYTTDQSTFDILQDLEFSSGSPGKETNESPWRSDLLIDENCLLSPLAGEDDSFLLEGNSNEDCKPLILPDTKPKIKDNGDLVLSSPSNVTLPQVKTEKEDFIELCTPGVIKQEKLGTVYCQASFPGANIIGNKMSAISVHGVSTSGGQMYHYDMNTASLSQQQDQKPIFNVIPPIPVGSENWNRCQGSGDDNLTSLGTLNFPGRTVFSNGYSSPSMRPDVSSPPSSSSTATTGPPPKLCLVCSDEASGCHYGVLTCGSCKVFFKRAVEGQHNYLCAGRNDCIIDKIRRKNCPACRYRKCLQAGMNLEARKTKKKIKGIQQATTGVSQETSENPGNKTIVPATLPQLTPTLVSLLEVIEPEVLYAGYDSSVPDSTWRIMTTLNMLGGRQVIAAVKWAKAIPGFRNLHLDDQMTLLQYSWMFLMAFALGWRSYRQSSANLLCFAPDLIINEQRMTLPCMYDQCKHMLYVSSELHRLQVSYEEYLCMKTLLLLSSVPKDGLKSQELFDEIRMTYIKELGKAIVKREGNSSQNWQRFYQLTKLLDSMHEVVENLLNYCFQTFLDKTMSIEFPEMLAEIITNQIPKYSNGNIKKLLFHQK
Chain of Cytochrome P450 1A2 (Homo sapiens) (P05177 whole entry, looked up): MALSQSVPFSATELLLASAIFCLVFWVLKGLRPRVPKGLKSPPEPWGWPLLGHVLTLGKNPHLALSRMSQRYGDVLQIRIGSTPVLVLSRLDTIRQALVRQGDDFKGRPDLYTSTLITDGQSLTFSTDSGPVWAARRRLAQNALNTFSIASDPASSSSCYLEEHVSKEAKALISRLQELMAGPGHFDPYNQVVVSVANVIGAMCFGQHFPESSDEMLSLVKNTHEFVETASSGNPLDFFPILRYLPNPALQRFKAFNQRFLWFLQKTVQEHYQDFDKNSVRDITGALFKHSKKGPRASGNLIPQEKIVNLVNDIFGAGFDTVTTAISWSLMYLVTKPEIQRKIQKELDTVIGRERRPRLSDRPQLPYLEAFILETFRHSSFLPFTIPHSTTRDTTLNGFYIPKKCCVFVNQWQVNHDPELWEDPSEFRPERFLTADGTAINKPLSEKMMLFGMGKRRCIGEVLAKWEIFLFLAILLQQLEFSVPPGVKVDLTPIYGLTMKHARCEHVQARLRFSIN
Chain of Pyruvate kinase (Leishmania mexicana) (Q27686 2-499 E452W): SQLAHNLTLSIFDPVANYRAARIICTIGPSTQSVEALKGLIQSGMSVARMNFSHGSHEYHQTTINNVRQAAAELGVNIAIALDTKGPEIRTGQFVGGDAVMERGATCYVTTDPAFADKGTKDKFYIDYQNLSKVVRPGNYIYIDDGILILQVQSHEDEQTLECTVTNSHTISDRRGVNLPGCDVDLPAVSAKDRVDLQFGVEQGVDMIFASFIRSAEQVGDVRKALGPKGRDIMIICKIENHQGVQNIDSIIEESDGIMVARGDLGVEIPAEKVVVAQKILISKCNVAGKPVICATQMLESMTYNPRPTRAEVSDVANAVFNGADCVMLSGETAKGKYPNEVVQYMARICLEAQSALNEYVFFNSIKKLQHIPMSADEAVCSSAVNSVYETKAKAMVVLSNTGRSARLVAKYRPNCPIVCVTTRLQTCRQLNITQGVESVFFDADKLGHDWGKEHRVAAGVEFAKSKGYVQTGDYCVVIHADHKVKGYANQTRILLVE
Chain of Ferritin light chain (Equus caballus) (P02791 2-175 limits assumed): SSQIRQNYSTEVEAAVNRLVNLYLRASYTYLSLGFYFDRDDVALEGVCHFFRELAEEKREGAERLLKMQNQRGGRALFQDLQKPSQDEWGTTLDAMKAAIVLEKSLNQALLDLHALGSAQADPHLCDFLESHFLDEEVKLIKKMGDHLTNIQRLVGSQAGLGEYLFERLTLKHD
Chain of Alpha-galactosidase A (Homo sapiens) (P06280 whole entry, looked up): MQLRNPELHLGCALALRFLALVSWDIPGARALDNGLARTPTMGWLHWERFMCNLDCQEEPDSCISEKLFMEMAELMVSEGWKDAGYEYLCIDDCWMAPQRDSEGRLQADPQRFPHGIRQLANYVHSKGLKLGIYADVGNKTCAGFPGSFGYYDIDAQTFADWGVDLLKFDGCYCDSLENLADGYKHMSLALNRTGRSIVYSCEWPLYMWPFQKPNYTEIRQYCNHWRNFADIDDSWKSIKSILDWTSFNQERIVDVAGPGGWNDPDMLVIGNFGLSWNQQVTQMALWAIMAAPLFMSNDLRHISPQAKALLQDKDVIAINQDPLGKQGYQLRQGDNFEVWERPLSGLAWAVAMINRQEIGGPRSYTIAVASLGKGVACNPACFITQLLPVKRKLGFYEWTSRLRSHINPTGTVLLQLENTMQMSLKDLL
Chain of Muscarinic acetylcholine receptor M1 (Rattus norvegicus) (P08482 whole entry, looked up): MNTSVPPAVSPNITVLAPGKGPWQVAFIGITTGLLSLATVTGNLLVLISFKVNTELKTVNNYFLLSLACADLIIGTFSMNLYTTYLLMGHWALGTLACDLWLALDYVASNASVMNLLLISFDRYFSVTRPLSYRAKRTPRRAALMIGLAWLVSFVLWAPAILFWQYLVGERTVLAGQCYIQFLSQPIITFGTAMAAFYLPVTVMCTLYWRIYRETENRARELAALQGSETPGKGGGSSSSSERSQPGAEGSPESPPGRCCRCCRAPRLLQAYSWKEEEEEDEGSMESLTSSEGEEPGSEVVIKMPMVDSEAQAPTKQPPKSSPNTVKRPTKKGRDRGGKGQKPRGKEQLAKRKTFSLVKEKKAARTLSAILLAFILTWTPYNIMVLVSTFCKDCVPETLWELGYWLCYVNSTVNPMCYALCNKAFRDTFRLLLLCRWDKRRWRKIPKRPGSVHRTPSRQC
Chain of DNA repair nuclease/redox regulator APEX1 (Homo sapiens) (P27695 whole entry, looked up): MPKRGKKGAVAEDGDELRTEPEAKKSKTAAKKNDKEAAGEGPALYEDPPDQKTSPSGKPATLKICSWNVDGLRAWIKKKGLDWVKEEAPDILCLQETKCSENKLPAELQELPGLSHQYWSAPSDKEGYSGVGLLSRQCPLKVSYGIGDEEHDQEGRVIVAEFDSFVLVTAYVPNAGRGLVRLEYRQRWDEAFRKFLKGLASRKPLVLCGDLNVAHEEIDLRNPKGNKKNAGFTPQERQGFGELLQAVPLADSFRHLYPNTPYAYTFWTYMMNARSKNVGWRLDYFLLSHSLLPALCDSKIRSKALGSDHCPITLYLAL

COc1cc2c(cc1C(F)(F)F)N(C(=O)Nc1cc(F)cc(-c3cccnc3)c1)CC2
active: [1] 794 nM and 316 nM | [6] 10 µM and 794 nM | [7] 2510 nM | [17] 2000 nM | [18] 2240 nM | [19] 1580 nM | [20] 2240 nM | [21] 6310 nM | [22] 2240 nM | [23] 1260 nM | [26] 1850 nM | [27] 2940 nM
inactive: [2] > 46000 nM | [3] | [4] | [5] | [8] | [9] | [10] | [11] | [12] | [13] | [14] | [15] | [16] | [24] | [25] | [28] | [29] | [30]
